# Bioassay records deposited in PubChem BioAssay by National Center for Advancing Translational Sciences (NCATS).
# HTT aggregate – inhibitors of mutant huntingtin aggregate formation in PC12 cells. PC12 HttQ103-GFP aggregates, Acumen cytometry, 40 h. Potency, µM (series often up to 46.1 µM), for the others: at the top dose activity change, negative = inhibition, actives largely listed as inhibitors. actives 1.1% (n = 220,000). AID 1688; note: potency is the fitted concentration of half-maximal effect; % is set by controls: 0 for no effect and ±100 for the full control effect; nearly all actives have a fitted effect of over 60% in size
#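 Huntingtin Q103 exon 1–GFP aggregates in induced PC12 cells (100 nM tebufenozide) were quantified by cytometry from lysates, with compounds dosed in titration.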
# ALDH1A1 inh – ALDH1A1 (human) enzyme inhibition. P00352. AID 1030. actives 7.3% (n = 220,000). Potency, µM (doses to about 75.3 µM), for inactives: top-dose activity, negative = inhibition, most hits filed as inhibitors. Purified ALDH1A1, NADH fluorescence, propionaldehyde substrate; active = well fitted inhibition curve with a large enough effect, not every such curve was filed as active; inconclusive = small, poorly fitted or top-dose-only effect, or another doubt; inactive = no such curve, though single readings can be large or run the other way;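 note: potency is the fitted concentration of half-maximal effect; plate controls were no enzyme wells and a reference inhibitor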
# HTT cytoprotect – Huntington cell model cytoprotection by ATP luminescence; PC12 HTT-Q103 induced, cytoprotection, ATP luminescence, 40 h; AID 1471; Potency, µM (highest dose often 56.4 µM), inactives show cytoprotection (ATP increase), most hits filed as activators; actives 0.14% (n = 230,000); note: potency is the fitted concentration of half-maximal effect; % of control where 0% means no effect; nearly all actives have a fitted effect of over 45% in size
#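 Quantitative HTS on tebufenozide-induced (100 nM) PC12 cells expressing HTTQ103 exon 1–GFP; compounds tested as a concentration series; survival measured via cellular ATP.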
# CBFb-RUNX1 inh – blocks binding between human CBF-beta and RUNX1 | Potency, µM (titrated, usually from 59.8 µM), for the others: top-dose activity, negative = inhibition, hits mostly inhibitors | AlphaScreen CBFb-His/RUNX1-biotin binding, biochemical | Q01196+Q13951 | 230,000 tested, under 10 active; note: % of control where 0% means no effect
# Target sequence (Q01196 whole entry, looked up): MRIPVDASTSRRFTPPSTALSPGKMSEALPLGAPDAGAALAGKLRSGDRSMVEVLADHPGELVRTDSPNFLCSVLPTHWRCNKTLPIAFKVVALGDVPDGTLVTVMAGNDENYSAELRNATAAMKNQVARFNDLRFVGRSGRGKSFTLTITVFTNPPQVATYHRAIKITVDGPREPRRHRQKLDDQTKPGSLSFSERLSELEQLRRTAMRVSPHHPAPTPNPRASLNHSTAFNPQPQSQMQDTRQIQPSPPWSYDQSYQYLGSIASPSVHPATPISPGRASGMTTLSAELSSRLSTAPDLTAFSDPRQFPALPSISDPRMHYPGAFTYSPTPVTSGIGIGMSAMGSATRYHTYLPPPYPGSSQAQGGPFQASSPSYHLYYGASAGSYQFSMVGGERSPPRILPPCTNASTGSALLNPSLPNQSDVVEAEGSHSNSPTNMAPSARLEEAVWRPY
# Target sequence (Q13951 whole entry, looked up): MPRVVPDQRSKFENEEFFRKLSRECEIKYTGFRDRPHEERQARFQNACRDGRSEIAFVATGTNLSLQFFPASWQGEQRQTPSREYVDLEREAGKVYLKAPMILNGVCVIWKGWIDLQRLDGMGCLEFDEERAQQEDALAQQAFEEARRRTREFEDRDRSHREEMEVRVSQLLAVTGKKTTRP
#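 His-tagged CBF-beta and biotinylated RUNX1 (30 nM each) were premixed 20 min at room temperature, exposed to compound for 15 min, then given nickel-chelate and streptavidin AlphaScreen beads (50 ng each). After 90 min, AlphaScreen signal was read.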
# HPGD block – blocks human HPGD enzyme activity; P15428; purified HPGD, NADH fluorescence kinetic, PGE2 substrate; Potency, µM, inactives show at the top dose activity change, negative = inhibition, most hits filed as inhibitors; actives 4.3% (n = 150,000); active = well fitted inhibition curve with a large enough effect, not every such curve was filed as active; inconclusive = small, poorly fitted or top-dose-only effect, or another doubt; inactive = no such curve, though single readings can be large or run the other way; note: potency is the fitted concentration of half-maximal effect; % is set by controls: 0 for no effect and ±100 for the full control effect
#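 NADH formation kinetics: reaction with 30 uM PGE2 and 1 mM NAD+ (final), 20 nM enzyme, Tris-HCl pH 8 with Tween 20, after 15 min compound preincubation at room temperature. Fluorescence change, last versus first of five reads.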
# PNC assembly inh – inhibitors of perinucleolar compartment assembly; AID 2417; actives 3.1% (n = 140,000); activity change (PNC), negative = inhibition, % at 10 µM; PC3M PTB-GFP, PNC prevalence imaging, 16 h; hits give low values;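 active = readout at or below -70, meaning at least 70% loss of cells showing the perinucleolar compartment, a nuclear body marking cancer cells; inconclusive = readout between -30 and a set limit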;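 note: plate controls were DMSO wells for no effect and camptothecin positive control wells for full effect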
#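 PC3M cells stably expressing PTB-GFP, 750–1000 cells/well, treated 16 h at 37 °C with compound (23 nl of library stock), in duplicate. After paraformaldehyde fixation and Hoechst stain, imaged at 20x; PNC prevalence scored by image analysis.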
# An asterisk follows results filed as active; ? = inconclusive; . = not tested or not shown; ! = not confirmed by another sample; [ ] = remark or other dose. In the library only some 11% were active in any assay of this set; here they are far more common. Unless noted, calls come from the whole dose curve; as a rule, active = well fitted curve in the direction sought with a large enough effect; inconclusive = small, poorly fitted or top-dose-only effect, or another doubt; inactive = no such curve, though single readings can be large; an effect the other way counts as inactive or inconclusive.
SMILES,HTT aggregate,ALDH1A1 inh,HTT cytoprotect,CBFb-RUNX1 inh,HPGD block,PNC assembly inh
O=C(Cc1ccccc1)Oc1cccc(-n2cnnn2)c1,-7.5%[9.22 µM],-7.5%,0.1%[10 µM],3.2%,.,.
O=C(O)/C=C\c1ccc[c]([Sb](=[O])([OH])[OH])c1,.,.,2.1%[10 µM],.,.,.
O=C(COc1ccc2ccccc2c1)N1CCN(Cc2c[nH]c3ccccc23)CC1,10µM*,?,-59.2%[10 µM],6.4%,-2.6%,-2.7
FC(F)(F)c1ccc2c(c1)ncn2C1CCN(Cc2nnnn2C2CCCCC2)CC1,-14.1%,0.562µM*,12.3%,-7.1%,?,-100.0*
Cc1cc(C=C2C(=O)NC(=S)NC2=O)c(C)n1C1CCCC1,?,7.08µM*,.,3.2%,.,.
Cc1cc(Cl)ccc1O,.,10.3%,-7.5%,5.9%[21.7 µM],-3.1%,.
C=CCN1C(=O)/C(=C\c2ccc(N3CCOCC3)o2)C(=O)NC1=S,16.5%,17.8µM*,10.2%[10 µM],-3.0%,-23.1%,4.9
CC(N)(COP(=O)(O)Oc1ccccc1)C(=O)O (configuration not stated),.,?,-19.8%,14.4%,.,.
Cc1cc(C)cc(N2C(=O)NC(=O)/C(=C/c3cccn3-c3ccc(Cl)cc3)C2=O)c1,8.8%,8.8%,-2.9%[10 µM],-17.4%,3.98µM*,9.9
C[C@@]12CC[C@H]3[C@@H](CCC4=CC(=O)CC[C@]43C)[C@H]1CCC2=O,.,.,6.7%[1.9 µM],.,.,.
Nc1ccc(Br)cc1C(=O)c1ccccc1,-2.9%,3.1%,-24.4%,-5.3%,.,.
COc1ccc(-c2cc(-c3ccccc3)[n+](C)c(-c3ccccc3)c2)cc1,7.08µM*,?,-54.0%[10 µM],14.7%,.,.
C=CCN1C(=O)NC(=O)/C(=C/C=C/c2ccccc2)C1=O,-3.6%,14.1µM*,-33.6%,5.1%,.,.
NC(=O)c1ncn(C2OC(CO)C(O)C2O)n1 (configuration not stated),-0.2%,-9.8%,-66.4%,.,-12.6%,.
Cc1cc(/C=C2\C(=O)NC(=O)N(c3ccc(F)cc3)C2=O)c(C)n1-c1ccc(C(=O)O)cc1,6.8%[9.22 µM],7.94µM*,2.5%[10 µM],9.9%,.,.
O=C1NC(=O)N(Cc2ccccc2Cl)C(=O)/C1=C/c1cccs1,7.1%,?,2.5%,5.4%,.,.
O=C1NC(=O)N(Cc2ccc(F)cc2)C(=O)/C1=C/c1cccs1,4.8%,28.2µM*,-2.4%,8.4%,.,.
Cc1ccc(N2C(=O)NC(=O)/C(=C\C=C\c3ccco3)C2=O)cc1C,21.2%,?,28.5%[0.074 µM],?,10µM*,34.4
CC(=O)OC[C@H](N)C(=O)c1ccccc1,.,?,19.3%,6.7%,-2.3%,.
Oc1ccc(Cl)cc1Sc1cc(Cl)ccc1O,?,?,10.8%[10 µM],4.3%[21.7 µM],2.51µM*,.
CC1CCc2c(sc3nc(CSc4n[nH]c(N)n4)[nH]c(=O)c23)C1 (configuration not stated),1.8%,?,.,-2.6%,-15.7%,-94.8*
CC(C)(C)NCC(O)c1cc(Cl)c(N)c(C(F)(F)F)c1 (configuration not stated),4.7%,.,4.8%,.,.,.
C=CCN1C(=O)C2(C(C(=O)OCC)=C(N)Oc3ccccc32)c2c1c1ccccc1oc2=O (configuration not stated),8.8%,0.398µM*,-12.4%,1.6%,-8.3%,-14.6
CCCN1CCCC2Cc3nc(N)ncc3CC21 (configuration not stated),-19.5%,12.3%,-27.5%,1.0%,.,.
Cc1nn(Cc2ccccc2)c2c1C(c1ccco1)C(C#N)=C(N)O2 (configuration not stated),-14.5%,28.2µM*,-1.7%,1.8%,-17.6%,?
SMILES,HTT aggregate,ALDH1A1 inh,HTT cytoprotect,CBFb-RUNX1 inh,HPGD block,PNC assembly inh
c1ccc(CNc2c3c(nc4ccccc24)CCC3)cc1,4.47µM*,.,-71.0%[10 µM],-18.6%,.,.
COc1ccc(/C=C2/C(=O)NC(=O)N(Cc3ccco3)C2=O)cc1,-5.5%[9.22 µM],3.3%,-5.9%[10 µM],-5.5%,.,.
CCn1c(C)cc(/C=C2\C(=O)NC(=O)N(c3ccccc3C)C2=O)c1C,-22.4%[9.22 µM],-13.2%,-3.2%[10 µM],-4.5%,.,.
Cc1cc(N2CCCC2)ccc1C=C(C#N)C#N,-18.3%,6.6%,22.3%,-5.4%,.,.
C[C@H]1CCC/C=C/C2C[C@H](O)CC2[C@H](O)/C=C/C(=O)O1 (some centres not stated),2.82µM*,-0.1%,.,?,-14.9%,-3.6
CC(=O)[O-].CC(=O)[O-].O.O.O.[Pb+2],.,15µM*,?,?,0.4%,.
CC[C@H]1C(=O)OC[C@@H]1Cc1cncn1C,.,.,10.4%,.,.,.
Cc1ccc(C)c(Cn2c(C(=O)O)c(C=O)c3ccccc32)c1,8.0%,18.9µM*,?,-1.8%,.,.
C[C@]12CC[C@H]3[C@@H](CC[C@@]45O[C@@H]4C(=O)C(C#N)C[C@]35C)[C@@H]1CC[C@@H]2O (some centres not stated),3.2%,.,19.1%,.,.,.
O=C(NC1CCCCC1)c1cn(CCN2CCOCC2)c2cc(Cl)ccc2c1=O,.,.,.,14.6%,.,.
C=C(c1ccccc1)P(=O)(O)O,14.6%,12.6%,.,10.2%,-4.4%,-113.4*
COc1ccc(-n2c(=O)[nH]c3ccccc3c2=O)c(OC)c1,-3.5%,1.6%,-22.9%[10 µM],22.4%,-11.6%,-11.0
CN(C)c1ccc(C(=O)c2ccc(N(C)C)cc2)cc1,10.3%[9.22 µM],28.2µM*,-99.5%,-10.9%,?,-29.1
CCSc1nnc(C(N)Cc2ccccc2)o1 (configuration not stated),-3.3%,?,-3.9%,-0.4%,0.4%,52.5
COc1ccc(C(=O)C2CCCN(C3CSCCSC3)C2)c(OC)c1 (configuration not stated),7.4%[9.22 µM],14.1µM*,3.5%[10 µM],3.0%,.,.
NNc1nncn1N,.,-8.4%[13.5 µM],-0.9%[10 µM],.,-11.2%,.
ClCCCCl,.,17.0%,-6.1%,2.6%[21.7 µM],-4.5%,.
COc1ccc(C(=O)C2CCCN(C3CSCCSC3)C2)c(C)c1 (configuration not stated),11.1%[9.22 µM],14.1µM*,2.0%[10 µM],-4.0%,.,.
Cc1ccccc1-n1c(C)cc(/C=C2/C(=O)NC(=O)N(Cc3ccco3)C2=O)c1C,0.1%,3.55µM*,29.1%[1.9 µM],-17.2%,-18.4%,23.3
CN(C)c1ccc(/C=C/C=C2/C(=O)NC(=O)N(c3ccccc3)C2=O)cc1,3.8%[9.22 µM],?,-26.9%[10 µM],-1.7%,.,.
Cc1cc(C=O)c(C)n1C(C)C,11.0%,14.1µM*,?,-4.6%,.,.
COc1cc(/C=C2\C(=O)NC(=O)N(c3ccccc3)C2=O)cc(OC)c1O,-13.4%,?,?,5.9%,31.6µM*,17.6
